aSyn UTR inh = 5' untranslated region of α-synuclein, MLPCN primary screen; alpha-synuclein 5'UTR reporter, inhibitor activity; inhibition, % (tested at 7.5 µM); 300,000 compounds, 0.82% hits; AID 1813; in the data active = inhibition above about 60%; inconclusive = no clear call, values can overlap the other calls;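 note: H4 neuroglioblastoma cells stably carrying SNCA 5'UTR luciferase fusion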
Ba/F3 V617F tox = reduce viability of Ba/F3 cells dependent on JAK2V617F; Ba/F3 EpoR-JAK2V617F viability, ATP luminescence; inhibition, % at 5.6 µM; 220,000 compounds, 1.1% hits; AID 1446;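 active = inhibition above the campaign mean plus 3 SD over all tested compounds, cut at about 24% in these data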;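 note: cytokine-independent growth of Ba/F3 cells driven by EpoR plus mutant JAK2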
IEC-6 tox-1 = kills IEC-6 intestinal cells in KLF5 counter-screen | IEC-6 cytotoxicity, luminescence viability | 290,000 compounds, 0.78% hits | inhibition, % at 5 µM | AID 1825
APP transl inh = APP translation inhibition. SH-SY5Y APP 5'UTR-luciferase reporter, luminescence. inhibition, % at 2 µM. 190,000 compounds, 0.82% hits;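 active = inhibition above a set limit, derived from the sample mean plus 3 SD, cut at about 45% in these data; inconclusive = one replicate passes the limit while the other fails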
KLF5 inhibitor = suppresses KLF5 promoter-driven expression | DLD-1 KLF5 promoter-luciferase reporter, luminescence | inhibition, % at 5 µM | 290,000 compounds, 0.23% hits | AID 1700;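 active = inhibition above a per-plate limit of that plate's mean compound inhibition plus 3 SD, cut at about 60% in these data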;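 note: higher means less KLF5 promoter-driven luciferase light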
BaF3 tox = parental Ba/F3 viability inhibition as JAK2V617F counter-screen. 220,000 compounds, 1.1% hits. AID 1486. CellTiter-Glo ATP luminescence. inhibition, % at 5.6 µM;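 active = inhibition above a per-campaign cutoff, the mean inhibition of all tested compounds plus 3 SD, cut at about 27% in these data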
KLF5 confirm = KLF5 inhibition, confirmation assay; shares compounds with KLF5 inhibitor; DLD-1 KLF5 promoter firefly luciferase reporter, luminescence; inhibition, % at 4 µM; 610 compounds, 79% hits;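 active = inhibition above a set limit taken from the earlier primary screen, cut at about 63% in these data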
IEC-6 tox-2 = counter-screen for KLF5 inhibitors: cytotoxicity in rat IEC-6 cells | shares compounds with KLF5 inhibitor | IEC-6 rat intestinal cells, viability luminescence | inhibition, % at 4 µM | 610 compounds, 56% hits; in the data active = inhibition above about 23%;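 note: cells exposed to compounds for 48 hours before viability read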
IEC-6 tox confirm = IEC-6 cytotoxicity, confirmation assay; 1,900 compounds, 63% hits; shares compounds with IEC-6 tox-1; IEC-6 rat intestinal epithelial viability, luminescence; inhibition, % at 5 µM
Numbers stand for hits. In the library only some 2.2% were active in any assay of this set; here they are far more common. Cut-off read from the data, not from the text of the source, unless noted: active = inhibition above about 22%; inactive = the rest.

Screening O=C(CNC(=O)c1cc(S(=O)(=O)N2CCCCC2)ccc1N1CCOCC1)Nc1ccc(F)c(F)c1 returned aSyn UTR inh inactive.
For COc1ccc2c(c1)C(C)=CC(C)(C)N2S(=O)(=O)c1ccc(C)cc1 the results were aSyn UTR inh inactive, Ba/F3 V617F tox 70, IEC-6 tox-1 81, APP transl inh 84, KLF5 inhibitor 87, BaF3 tox 74, KLF5 confirm 88, IEC-6 tox-2 55 and IEC-6 tox confirm 53.
Screening O=C(Cn1cnc([N+](=O)[O-])n1)N/N=C/c1cc(Cl)ccc1O returned aSyn UTR inh inactive, Ba/F3 V617F tox inactive, IEC-6 tox-1 inactive, APP transl inh inactive, KLF5 inhibitor inactive and BaF3 tox inactive.
Cc1ccnc(NC(=O)c2ccc(S(=O)(=O)NCc3ccco3)cc2)c1 was read as aSyn UTR inh inactive.
`COc1ccc2nc(NC(=O)Nc3cccc4ccccc34)sc2c1` gave aSyn UTR inh inactive, Ba/F3 V617F tox inactive, IEC-6 tox-1 inactive, APP transl inh inactive, KLF5 inhibitor inactive and BaF3 tox inactive.
Screening N#C/C(=C\c1ccc([N+](=O)[O-])cc1)c1ccccn1 returned aSyn UTR inh inactive, Ba/F3 V617F tox inactive, IEC-6 tox-1 inactive, APP transl inh inactive, KLF5 inhibitor inactive and BaF3 tox inactive.
For CC1CCN(C(=O)c2cc(S(=O)(=O)N3CCCCC3)c[nH]2)CC1 the results were aSyn UTR inh inactive, IEC-6 tox-1 inactive and KLF5 inhibitor inactive.
Screening O=C(N/N=C/c1cc(Br)ccc1O)c1ccncc1 returned aSyn UTR inh inactive, Ba/F3 V617F tox inactive, IEC-6 tox-1 22, KLF5 inhibitor 84, BaF3 tox inactive, KLF5 confirm 89, IEC-6 tox-2 inactive and IEC-6 tox confirm 29.
`COc1cccc(N2CCN(C(=O)c3ccc(CS(=O)c4ccccc4C)o3)CC2)c1` (stereo not given) gave aSyn UTR inh 108, IEC-6 tox-1 78, KLF5 inhibitor 68, KLF5 confirm 75, IEC-6 tox-2 64 and IEC-6 tox confirm 58.
`Cc1ccc(C)c(C(=O)COC(=O)c2cc([N+](=O)[O-])ccc2N2CCOCC2)c1` gave aSyn UTR inh inactive.
`COc1ccccc1NS(=O)(=O)c1cccs1` gave aSyn UTR inh inactive, Ba/F3 V617F tox inactive, IEC-6 tox-1 inactive, APP transl inh inactive, KLF5 inhibitor inactive and BaF3 tox inactive.
For Cc1c(C(=O)OCc2ccccc2)[nH]c2c1C(=O)CC(c1ccco1)C2 (stereo not given) the results were aSyn UTR inh inactive, Ba/F3 V617F tox 68, IEC-6 tox-1 81, APP transl inh 94, KLF5 inhibitor 77, BaF3 tox 73, KLF5 confirm 80, IEC-6 tox-2 56 and IEC-6 tox confirm 52.
Screening Cc1ccc(S(=O)(=O)NC(=O)COc2ccc(Cl)cc2Cl)cc1 returned aSyn UTR inh inactive, IEC-6 tox-1 inactive and KLF5 inhibitor inactive.
Screening CC(CC(=O)NCc1ccco1)S(=O)(=O)c1ccc2c(c1)CCN2C(=O)C1CC1 (stereo not given) returned aSyn UTR inh inactive, IEC-6 tox-1 inactive and KLF5 inhibitor inactive.
Screening CCOc1ccccc1C1CC(=O)Nc2cc3c(cc21)OCO3 (stereo not given) returned aSyn UTR inh 66, Ba/F3 V617F tox 79, IEC-6 tox-1 83, APP transl inh 90, KLF5 inhibitor 74, BaF3 tox 75, KLF5 confirm 91, IEC-6 tox-2 65 and IEC-6 tox confirm 57.
COc1cc2c(cc1OC)C(c1ccc3c(c1)OCO3)C1=C(CC(C)(C)CC1=O)N2 (stereo not given) was read as aSyn UTR inh inactive, Ba/F3 V617F tox inactive, IEC-6 tox-1 inactive, APP transl inh inactive, KLF5 inhibitor inactive and BaF3 tox inactive.
For O=C(OCCN1CCCCC1)c1ccccc1Cl the results were aSyn UTR inh inactive, Ba/F3 V617F tox inactive, IEC-6 tox-1 inactive, APP transl inh inactive, KLF5 inhibitor inactive and BaF3 tox inactive.
`COc1cccc(/C=N/NC(=O)c2c(C)nc3ccc(Cl)cn23)c1O` gave aSyn UTR inh inactive, IEC-6 tox-1 83, KLF5 inhibitor 93, KLF5 confirm 88, IEC-6 tox-2 63 and IEC-6 tox confirm 47.
`O=C1OCC2=C1C(c1ccc(F)cc1)c1cc3c(cc1N2)OCCO3` (stereo not given) gave Ba/F3 V617F tox 96, IEC-6 tox-1 95, APP transl inh 94, KLF5 inhibitor 98, BaF3 tox 96, KLF5 confirm 92, IEC-6 tox-2 84 and IEC-6 tox confirm 86.
Cc1ccc(CNC(=O)C2CCC(=O)N(CC3CCCCC3)C2)o1 (stereo not given) was read as aSyn UTR inh inactive, IEC-6 tox-1 inactive and KLF5 inhibitor inactive.
For C/C(=N\NC(=O)c1nnn(-c2nonc2N)c1-c1ccccc1)c1ccccc1O the results were aSyn UTR inh inactive, IEC-6 tox-1 96, KLF5 inhibitor 62, KLF5 confirm 85, IEC-6 tox-2 63 and IEC-6 tox confirm 75.
O=C1OCC2=C1C(c1ccc(F)cc1)c1cc3c(cc1N2)OCO3 (stereo not given) was read as Ba/F3 V617F tox 59, IEC-6 tox-1 77, APP transl inh 95, KLF5 inhibitor 68, BaF3 tox inactive, KLF5 confirm 88, IEC-6 tox-2 86 and IEC-6 tox confirm 84.
Screening CC(=O)c1cccc(NC(=O)Nc2ccc3c(c2)OCO3)c1 returned IEC-6 tox-1 inactive and KLF5 inhibitor inactive.
Screening Cc1ccc(C)c(S(=O)(=O)NCC(=O)Nc2ccc3c(c2)OCO3)c1 returned aSyn UTR inh inactive, IEC-6 tox-1 inactive and KLF5 inhibitor inactive.
For O=C(c1cc([N+](=O)[O-])ccc1N1CCOCC1)N1CCN(c2ccccc2)CC1 the results were aSyn UTR inh 91, IEC-6 tox-1 90, KLF5 inhibitor 82, KLF5 confirm 90, IEC-6 tox-2 73 and IEC-6 tox confirm 62.
`CC1=Nc2ccccc2/C1=C\c1sc(Nc2ccc(C)cc2)nc1O` gave aSyn UTR inh inactive, Ba/F3 V617F tox 76, IEC-6 tox-1 79, APP transl inh 96, KLF5 inhibitor 66, BaF3 tox 75, KLF5 confirm 85, IEC-6 tox-2 58 and IEC-6 tox confirm 54.
For O=C(N/N=C/c1cc(Br)ccc1OC(=O)c1ccc(Br)cc1)c1ccncc1 the results were aSyn UTR inh inactive, IEC-6 tox-1 97, KLF5 inhibitor 78, KLF5 confirm 90, IEC-6 tox-2 inactive and IEC-6 tox confirm 24.
Screening CC(=O)NC(c1ccccc1)c1cc(Cl)c2cccnc2c1O (stereo not given) returned aSyn UTR inh inactive, IEC-6 tox-1 83, KLF5 inhibitor 89, KLF5 confirm 74, IEC-6 tox-2 87 and IEC-6 tox confirm 73.
Screening CC(C)Oc1ccccc1C1CC(=O)Nc2cc3c(cc21)OCCO3 (stereo not given) returned aSyn UTR inh 73, Ba/F3 V617F tox 74, IEC-6 tox-1 88, APP transl inh 95, KLF5 inhibitor 80, BaF3 tox 78, KLF5 confirm 98, IEC-6 tox-2 90 and IEC-6 tox confirm 56.

Bioassay records: PubChem BioAssay, several laboratories
